Experimental data reported in PubChem BioAssay.
For part of these data: Potency and affinity values are given separately. Activity calls are given as the source filed them.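 How the source made its calls, unless noted: active means calcium signal ratio cut to more than 3 SD under the fully stimulated control mean yet still positive, in both repeats and the primary screen; inactive means the rest.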

Experiments:
[1] = system: TRPC4 beta (transient receptor potential cation channel C4), mouse; assay: activators of mouse TRPC4 channel, confirmation, cell-based, Fluo4 calcium, HEK293 TRPC4beta/mu-opioid, duplicates, 10 µM (AID 2426;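 active means fluorescence ratio normalized to control raised more than 50% in primary screen plus both repeat runs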); settings: Fluo4 calcium fluorescence, at 10 µM; hits give high values
[2] = system: transient receptor potential cation channel C4 beta (TRPC4), mouse; assay: activators of mouse TRPC4 channel, confirmation, cell-based, second round, Fluo4, HEK293 TRPC4beta/mu-opioid, 1 µM (AID 2461;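 active means primary screen active and over 50% activation in each of two duplicate runs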); settings: Fluo4 calcium fluorescence, at 1 µM; hits give high values
[3] = system: TRPC4 (transient receptor potential cation channel C4 beta), mouse; assay: positive allosteric modulators of mouse TRPC4, confirmation, cell-based, second round, Fluo-4, HEK293 TRPC4beta/mu-opioid, 1 µM (AID 2554;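 active means primary screen hit whose fluorescence ratio, in both repeats, exceeds the weak agonist control mean by 3 SD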); settings: DAMGO EC20, Fluo-4 calcium flux, at 1 µM; hits give high values
[4] = system: TRPC4 beta (transient receptor potential cation channel C4), mouse; assay: positive allosteric modulators of mouse TRPC4, confirmation, cell-based, Fluo-4, HEK293 TRPC4beta/mu-opioid (AID 2555;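 active means primary screen hit whose calcium fluorescence ratio, in both repeats, exceeds the weak agonist control mean by 3 SD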); settings: DAMGO EC20, Fluo-4 calcium flux, at 10 µM; hits give high values
[5] = molecular target: Short transient receptor potential channel 4 (Mus musculus) (UniProt Q9QUQ5); assay: inhibitors of mouse TRPC4 channel, confirmation, cell-based, Fluo4, HEK293 TRPC4beta/mu-opioid (AID 2636;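 active means calcium signal cut by more than 3 SD below the full-agonist control yet still positive, in both repeats and the earlier primary screen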); settings: DAMGO, Fluo4 calcium flux, at 10 µM; hits give high values
[6] = molecular target: Short transient receptor potential channel 4 (Mus musculus) (UniProt Q9QUQ5); assay: inhibitors of mouse TRPC4 channel, confirmation, cell-based, second round, Fluo4, HEK293 TRPC4beta/mu-opioid, 1 µM (AID 2637); settings: Fluo4 calcium flux, DAMGO, at 1 µM; hits give high values;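 on inhibition: percent of integrated ratio relative to wells lacking test compound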
[7] = molecular target: Short transient receptor potential channel 4 (Mus musculus) (UniProt Q9QUQ5); assay: mouse TRPC4 channel activators, dose response, cell-based, HEK293 TRPC4/mu-opioid, Fluo-4 calcium (AID 434937;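 active means primary screen activator hit with a dose response curve and TRPC4 channel activation at any tested dose; inactive means no activation, no dose response, or not a primary hit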)
[8] = molecular target: Short transient receptor potential channel 4 (Mus musculus) (UniProt Q9QUQ5); assay: TRPC4 positive allosteric modulators, dose response, cell-based, HEK293 TRPC4/mu-opioid, Fluo-4 calcium, EC20 DAMGO (AID 434941;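 active means earlier screen potentiator hit that boosts the TRPC4 ion channel at some dose, with a dose response; inactive means no potentiation, no dose response, or not a prior hit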;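 further: calcium entry triggered by an EC20 dose of DAMGO at the co-expressed mu-opioid receptor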)
[9] = molecular target: Short transient receptor potential channel 6 (Mus musculus) (UniProt Q61143); assay: inhibition of mouse TRPC6 channel, confirmation, selectivity assay for TRPC4 inhibitor project, cell-based, HEK293, membrane potential dye, duplicate (AID 434948;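 active means active in primary screen and both duplicates, each dropping signal beyond three positive-control SD with fluorescence still positive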); settings: HEK293 TRPC6, membrane potential dye fluorescence, at 10 µM, stimulated with maximal-effect acetylcholine; hits give high values
[10] = molecular target: Short transient receptor potential channel 6 (Mus musculus) (UniProt Q61143); assay: activation of mouse TRPC6 channel, confirmation, selectivity assay for TRPC4 activator project, cell-based, HEK293, membrane potential dye, duplicate (AID 434950;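 active means membrane potential signal rise above negative control mean plus 3 SD in both duplicates, also active in the earlier TRPC4 screen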); settings: HEK293 TRPC6, membrane potential fluorescence, at 10 µM; hits give high values
[11] = molecular target: Short transient receptor potential channel 6 (Mus musculus) (UniProt Q61143); assay: TRPC6 potentiation by TRPC4 potentiator hits, confirmation, selectivity assay for TRPC4 potentiator project, HEK293 cells, membrane potential dye, duplicate (AID 434952;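 active means compound raising the membrane signal above positive-control mean plus 3 SD in both repeats, and a primary screen hit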); settings: HEK293 TRPC6, membrane potential dye fluorescence, at 10 µM, maximal acetylcholine added after compound; hits give high values
[12] = molecular target: Short transient receptor potential channel 4 (Mus musculus) (UniProt Q9QUQ5); assay: calcium flux activators in TRPC4/5HT1a cells, counter-screen for TRPC4 activator project, cell-based, second counter screen, HEK293 TRPC4/5HT1a, Fluo-4 (AID 434977;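 active means calcium signal rise above buffer-control mean plus 5 SD in both duplicates, and also a hit in the primary screen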); settings: Fluo-4 calcium flux, at 10 µM; hits give high values
[13] = calcium flux inhibitors in TRPC4/5HT1a cells, confirmation, counter-screen for TRPC4 inhibitor project, cell-based, second counter screen, HEK293 TRPC4/5HT1a, Fluo-4 (AID 434978;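 active means primary screen active whose calcium signal fell more than 3 SD beyond the full-serotonin control mean in both duplicate plates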;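 on outcome: serotonin given first at submaximal then at maximal dose after compound preincubation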); settings: Fluo-4 calcium flux, at 10 µM, serotonin added to trigger calcium flux; hits give high values
[14] = system: TRPC4 (mouse), co-expressed with 5HT1a in HEK293; assay: calcium flux potentiators in TRPC4/5HT1a cells, confirmation, counter-screen for TRPC4 potentiator project, cell-based, second counter screen, HEK293 TRPC4/5HT1a, Fluo-4 (AID 434979;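 active means signal rise over 3 SD above mean of control wells given weak agonist, in both repeats and first screen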); settings: Fluo-4 calcium flux, at 10 µM, serotonin added at its EC20 dose; hits give high values
[15] = calcium flux activation in mu-opioid HEK293 cells, confirmation, counter-screen for TRPC4 activator project, cell-based, HEK293 mu-opioid receptor line (AID 449723;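 active means hit in primary screen, with calcium signal over 5 SD above buffer well mean in both duplicates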;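 further: counter screen cells carry the mu-opioid receptor alone and lack TRPC4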); settings: Fluo-4 calcium fluorescence, at 10 µM; hits give high values
[16] = calcium flux enhancement in mu-opioid HEK293 cells, confirmation, counter-screen for TRPC4 allosteric potentiator project, cell-based, HEK293 mu-opioid receptor line (AID 449724;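 active means calcium signal rise more than 3 SD above the low-dose agonist control mean, in both duplicate plates and the primary screen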); settings: Fluo-4 calcium flux, at 10 µM, compound added before EC20 DAMGO stimulus; hits give high values

Chain of Short transient receptor potential channel 4 (Mus musculus) (Q9QUQ5 whole entry, looked up): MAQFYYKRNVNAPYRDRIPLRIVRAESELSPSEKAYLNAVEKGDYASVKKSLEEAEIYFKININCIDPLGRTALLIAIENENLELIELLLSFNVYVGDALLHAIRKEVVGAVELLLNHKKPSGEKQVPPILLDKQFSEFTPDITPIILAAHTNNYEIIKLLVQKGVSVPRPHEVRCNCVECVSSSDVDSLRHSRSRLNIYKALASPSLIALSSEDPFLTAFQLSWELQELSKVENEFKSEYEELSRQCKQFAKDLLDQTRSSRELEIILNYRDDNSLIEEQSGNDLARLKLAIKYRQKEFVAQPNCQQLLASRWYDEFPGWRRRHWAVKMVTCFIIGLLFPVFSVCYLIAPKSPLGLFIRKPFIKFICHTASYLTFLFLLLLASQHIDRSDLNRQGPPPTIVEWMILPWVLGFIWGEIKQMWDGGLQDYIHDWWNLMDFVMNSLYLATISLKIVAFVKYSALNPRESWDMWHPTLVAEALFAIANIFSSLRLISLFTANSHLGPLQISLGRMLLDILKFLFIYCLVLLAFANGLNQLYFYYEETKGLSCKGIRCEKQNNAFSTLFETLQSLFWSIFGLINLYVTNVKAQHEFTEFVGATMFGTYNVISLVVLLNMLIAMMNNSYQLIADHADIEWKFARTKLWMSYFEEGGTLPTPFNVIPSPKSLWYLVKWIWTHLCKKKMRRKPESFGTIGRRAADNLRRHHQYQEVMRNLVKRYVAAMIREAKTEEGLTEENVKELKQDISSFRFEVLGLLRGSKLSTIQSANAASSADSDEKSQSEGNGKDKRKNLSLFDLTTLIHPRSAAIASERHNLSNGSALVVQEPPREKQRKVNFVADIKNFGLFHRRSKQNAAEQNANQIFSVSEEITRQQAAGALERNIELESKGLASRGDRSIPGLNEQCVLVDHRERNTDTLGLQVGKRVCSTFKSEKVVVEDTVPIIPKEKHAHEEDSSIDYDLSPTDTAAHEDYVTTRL
Chain of Short transient receptor potential channel 6 (Mus musculus) (Q61143 whole entry, looked up): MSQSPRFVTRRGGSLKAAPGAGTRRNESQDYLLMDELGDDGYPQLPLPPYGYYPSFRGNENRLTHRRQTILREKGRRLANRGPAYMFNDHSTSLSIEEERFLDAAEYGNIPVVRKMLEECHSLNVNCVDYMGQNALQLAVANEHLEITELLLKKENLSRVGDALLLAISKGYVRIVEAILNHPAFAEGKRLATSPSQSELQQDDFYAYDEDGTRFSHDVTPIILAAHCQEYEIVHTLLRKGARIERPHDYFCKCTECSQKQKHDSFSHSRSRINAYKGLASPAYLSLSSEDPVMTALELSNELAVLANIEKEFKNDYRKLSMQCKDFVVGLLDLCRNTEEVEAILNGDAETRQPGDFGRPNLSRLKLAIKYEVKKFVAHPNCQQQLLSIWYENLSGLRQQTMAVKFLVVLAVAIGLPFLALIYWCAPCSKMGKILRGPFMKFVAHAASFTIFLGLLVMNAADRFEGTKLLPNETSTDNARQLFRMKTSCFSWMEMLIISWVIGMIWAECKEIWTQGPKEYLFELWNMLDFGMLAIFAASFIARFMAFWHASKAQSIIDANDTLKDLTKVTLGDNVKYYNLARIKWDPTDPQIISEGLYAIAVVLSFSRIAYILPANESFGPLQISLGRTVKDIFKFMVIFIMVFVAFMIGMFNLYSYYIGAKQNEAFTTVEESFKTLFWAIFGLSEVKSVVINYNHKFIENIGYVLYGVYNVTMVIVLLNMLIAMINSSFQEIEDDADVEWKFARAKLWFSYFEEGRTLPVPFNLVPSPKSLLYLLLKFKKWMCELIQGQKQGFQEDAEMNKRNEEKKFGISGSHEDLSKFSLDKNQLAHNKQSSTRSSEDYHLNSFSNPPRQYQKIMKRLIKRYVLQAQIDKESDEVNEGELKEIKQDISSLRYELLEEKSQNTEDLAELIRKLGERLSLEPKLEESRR

## Cc1n[nH]c(C)c1CCCCOc1ccccc1
[1]
  outcome: inactive
[2]
  outcome: inactive
[3]
  outcome: inactive
[4]
  outcome: inactive
[5]
  inhibition: 95% (active)
[6]
  inhibition: 40% (active)
[7]
  outcome: inactive
[8]
  outcome: inactive
[9]
  outcome: inactive
[10]
  outcome: inactive
[11]
  outcome: inactive
[12]
  outcome: inactive
[13]
  inhibition: 31.5% (active)
[14]
  outcome: inactive
[15]
  outcome: inactive
[16]
  outcome: inactive

## Cc1cc(C)c2[nH]c(=O)c(CN(Cc3cccnc3)C(=S)NCCCN(C)C)cc2c1
[1]
  outcome: inactive
[2]
  outcome: inactive
[3]
  outcome: inactive
[4]
  outcome: inactive
[5]
  inhibition: 89% (active)
[6]
  inhibition: 60% (active)
[7]
  outcome: inactive
[8]
  outcome: inactive
[9]
  outcome: inactive
[10]
  outcome: inactive
[11]
  outcome: inactive
[12]
  outcome: inactive
[13]
  inhibition: 20.5% (active)
[14]
  outcome: inactive
[15]
  outcome: inactive
[16]
  outcome: inactive

## COc1ccc2c(C)cc(N3CCCCCC3)nc2c1
[1]
  outcome: inactive
[2]
  outcome: inactive
[3]
  outcome: inactive
[4]
  outcome: inactive
[5]
  inhibition: 96% (active)
[6]
  inhibition: 63% (active)
[7]
  outcome: inactive
[8]
  outcome: inactive
[9]
  inhibition: 33.5% (active)
[10]
  outcome: inactive
[11]
  outcome: inactive
[12]
  outcome: inactive
[13]
  inhibition: 20.8% (active)
[14]
  outcome: inactive
[15]
  outcome: inactive
[16]
  outcome: inactive

## Cc1ccc(S(=O)(=O)c2cnc(-c3ccccc3)nc2N2CCN(C)CC2)cc1
[1]
  outcome: inactive
[2]
  outcome: inactive
[3]
  outcome: inactive
[4]
  outcome: inactive
[5]
  inhibition: 64% (active)
[6]
  outcome: inactive
[7]
  outcome: inactive
[8]
  outcome: inactive
[9]
  outcome: inactive
[10]
  outcome: inactive
[11]
  outcome: inactive
[12]
  outcome: inactive
[13]
  outcome: inactive
[14]
  outcome: inactive
[15]
  outcome: inactive
[16]
  outcome: inactive

## Oc1ccccc1Nc1nc(NCc2ccco2)c2ccccc2n1
[1]
  outcome: inactive
[2]
  outcome: inactive
[3]
  outcome: inactive
[4]
  outcome: inactive
[5]
  inhibition: 88% (active)
[6]
  outcome: inactive
[7]
  outcome: inactive
[8]
  outcome: inactive
[9]
  inhibition: 34.5% (active)
[10]
  outcome: inactive
[11]
  outcome: inactive
[12]
  outcome: inactive
[13]
  inhibition: 39.1% (active)
[14]
  outcome: inactive
[15]
  outcome: inactive
[16]
  outcome: inactive

## Cc1ccc2cc(CN(CCN3CCOCC3)C(=O)NCc3ccccc3)c(=O)[nH]c2c1C
[1]
  outcome: inactive
[2]
  outcome: inactive
[3]
  outcome: inactive
[4]
  outcome: inactive
[5]
  inhibition: 80% (active)
[6]
  inhibition: 42% (active)
[7]
  outcome: inactive
[8]
  outcome: inactive
[9]
  outcome: inactive
[10]
  outcome: inactive
[11]
  outcome: inactive
[12]
  outcome: inactive
[13]
  inhibition: 34% (active)
[14]
  outcome: inactive
[15]
  outcome: inactive
[16]
  outcome: inactive

## CC(C)Cc1nc(N2CCOCC2)c(C#N)c2c1CCC2
[1]
  outcome: inactive
[2]
  outcome: inactive
[3]
  outcome: inactive
[4]
  outcome: inactive
[5]
  inhibition: 76% (active)
[6]
  inhibition: 50% (active)
[7]
  outcome: inactive
[8]
  outcome: inactive
[9]
  outcome: inactive
[10]
  outcome: inactive
[11]
  outcome: inactive
[12]
  outcome: inactive
[13]
  inhibition: 35.1% (active)
[14]
  outcome: inactive
[15]
  outcome: inactive
[16]
  outcome: inactive

## C=CCN1CCN(C(c2cccc(OC)c2OC)c2nnnn2CCC(C)C)CC1 (stereo not given)
[1]
  outcome: inactive
[2]
  outcome: inactive
[3]
  outcome: inactive
[4]
  outcome: inactive
[5]
  inhibition: 51% (active)
[6]
  outcome: inactive
[7]
  outcome: inactive
[8]
  outcome: inactive
[9]
  outcome: inactive
[10]
  outcome: inactive
[11]
  outcome: inactive
[12]
  outcome: inactive
[13]
  outcome: inactive
[14]
  outcome: inactive
[15]
  outcome: inactive
[16]
  outcome: inactive

## CCOc1cccc(CNCCO)c1OCc1ccc(Cl)cc1
[1]
  outcome: inactive
[2]
  outcome: inactive
[3]
  outcome: inactive
[4]
  outcome: inactive
[5]
  inhibition: 92% (active)
[6]
  outcome: inactive
[7]
  outcome: inactive
[8]
  outcome: inactive
[9]
  outcome: inactive
[10]
  outcome: inactive
[11]
  outcome: inactive
[12]
  outcome: inactive
[13]
  inhibition: 26.5% (active)
[14]
  outcome: inactive
[15]
  outcome: inactive
[16]
  outcome: inactive

## Cc1cc([N+](=O)[O-])ccc1NCc1ccccc1
[1]
  outcome: inactive
[2]
  outcome: inactive
[3]
  outcome: inactive
[4]
  outcome: inactive
[5]
  inhibition: 97% (active)
[6]
  inhibition: 44% (active)
[7]
  outcome: inactive
[8]
  outcome: inactive
[9]
  outcome: inactive
[10]
  outcome: inactive
[11]
  outcome: inactive
[12]
  outcome: inactive
[13]
  outcome: inactive
[14]
  outcome: inactive
[15]
  outcome: inactive
[16]
  outcome: inactive

## Clc1ccccc1CSc1nc2ccncc2[nH]1
[1]
  outcome: inactive
[2]
  outcome: inactive
[3]
  outcome: inactive
[4]
  outcome: inactive
[5]
  inhibition: 99% (active)
[6]
  outcome: inactive
[7]
  outcome: inactive
[8]
  outcome: inactive
[9]
  outcome: inactive
[10]
  outcome: inactive
[11]
  outcome: inactive
[12]
  outcome: inactive
[13]
  outcome: inactive
[14]
  outcome: inactive
[15]
  outcome: inactive
[16]
  outcome: inactive

## c1ccc(-c2ccccc2OCCOCCN2CCCCC2)cc1
[1]
  outcome: inactive
[2]
  outcome: inactive
[3]
  outcome: inactive
[4]
  outcome: inactive
[5]
  inhibition: 94% (active)
[6]
  inhibition: 44% (active)
[7]
  outcome: inactive
[8]
  outcome: inactive
[9]
  outcome: inactive
[10]
  outcome: inactive
[11]
  outcome: inactive
[12]
  outcome: inactive
[13]
  inhibition: 33.7% (active)
[14]
  outcome: inactive
[15]
  outcome: inactive
[16]
  outcome: inactive

## CCOc1ccc(NC(=O)c2c[nH]n3c(=O)cc(C4CCN(C(=O)OC(C)(C)C)CC4)nc23)cc1
[1]
  outcome: inactive
[2]
  outcome: inactive
[3]
  outcome: inactive
[4]
  outcome: inactive
[5]
  inhibition: 50% (active)
[6]
  outcome: inactive
[7]
  outcome: inactive
[8]
  outcome: inactive
[9]
  outcome: inactive
[10]
  outcome: inactive
[11]
  outcome: inactive
[12]
  outcome: inactive
[13]
  inhibition: 43.4% (active)
[14]
  outcome: inactive
[15]
  outcome: inactive
[16]
  outcome: inactive

## CC(NCCC(Cc1ccccc1)c1ccco1)c1ccccc1 (stereo not given)
[1]
  outcome: inactive
[2]
  outcome: inactive
[3]
  outcome: inactive
[4]
  outcome: inactive
[5]
  inhibition: 97% (active)
[6]
  outcome: inactive
[7]
  outcome: inactive
[8]
  outcome: inactive
[9]
  inhibition: 39% (active)
[10]
  outcome: inactive
[11]
  outcome: inactive
[12]
  outcome: inactive
[13]
  inhibition: 28.4% (active)
[14]
  outcome: inactive
[15]
  outcome: inactive
[16]
  outcome: inactive

## CCCCC(CC)c1nnc(NC(=O)c2cccs2)s1 (stereo not given)
[1]
  outcome: inactive
[2]
  outcome: inactive
[3]
  outcome: inactive
[4]
  outcome: inactive
[5]
  inhibition: 90% (active)
[6]
  outcome: inactive
[7]
  outcome: inactive
[8]
  outcome: inactive
[9]
  outcome: inactive
[10]
  outcome: inactive
[11]
  outcome: inactive
[12]
  outcome: inactive
[13]
  inhibition: 40.9% (active)
[14]
  outcome: inactive
[15]
  outcome: inactive
[16]
  outcome: inactive
